Here are results for four molecules from PubChem BioAssay (EPA / NIEHS).

Calls of active or inactive are those of the source. Rule for the calls: active = hit-call score of the fitted dose curve at least 0.9, where 1 is the maximum; inactive = score below 0.9.

What all share (settings): mRNA level, 48 h; actives raise or lower the signal
Read-out in assay [1]: DNA damage-inducible transcript 3 (DDIT3), DDIT3 (gene 1649)
The assay is described as follows: LTEA_HepaRG_DDIT3: Life Technologies and Expression Analysis (LTEA) Assay for DNA damage-inducible transcript 3 (DDIT3) using HepaRG (AID 2283488). In outline: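 Cells are human HepaRG liver cells treated for 48 h with eight half-log concentrations up to 100 uM in 0.5% DMSO. Transcript levels come from qRT-PCR normalized to three housekeeping genes, with activity fitted in both directions relative to vehicle.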

Read-out in assay [2]: Pro-epidermal growth factor (Homo sapiens) (UniProt P01133)
The assay is described as follows: LTEA_HepaRG_EGF: Life Technologies and Expression Analysis (LTEA) Assay for Epidermal growth factor (EGF) using HepaRG (AID 2283489). In outline:
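Concentration-response mRNA assay: HepaRG cells dosed 48 h (max 100 uM, 0.5% DMSO), EGF measured by qRT-PCR and normalized to ACTB/GAPDH/POLR2A.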

Read-out in assay [3]: Early growth response protein 1 (EGR1) transcription factor, EGR1 (gene 1958)
The assay is described as follows: LTEA_HepaRG_EGR1: Life Technologies and Expression Analysis (LTEA) Assay for Early growth response protein 1 (EGR1) transcription factor using HepaRG (AID 2283490). In outline:
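EGR1 transcript levels quantified by qRT-PCR (Fluidigm arrays) against three housekeeping genes after 48 h chemical exposure of HepaRG cells. Eight-point half-log series topping at 100 uM, 0.5% DMSO vehicle, analyzed for gain or loss.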

Read-out in assay [4]: Ezrin (EZR), EZR (gene 7430)
The assay is described as follows: LTEA_HepaRG_EZR: Life Technologies and Expression Analysis (LTEA) Assay for Ezrin (EZR) using HepaRG (AID 2283491). In outline:
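Differentiated human HepaRG cells, 48 h after plating, were exposed in serum-free induction medium for 48 hours to eight half-log concentrations up to 100 uM in 0.5% DMSO. EZR mRNA was measured by TaqMan qRT-PCR, normalized to ACTB, GAPDH and POLR2A, and fitted bidirectionally against DMSO.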

Read-out in assay [5]: Cytochrome P450 3A7 (Homo sapiens) (UniProt P24462)
The assay is described as follows: LTEA_HepaRG_CYP3A7: Life Technologies and Expression Analysis (LTEA) Assay for CYP3A7 using HepaRG (AID 2283492). In outline:
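qRT-PCR of CYP3A7 in HepaRG lysates after 48 h treatment; concentration-response (8 points, max 100 uM) analysed bidirectionally relative to 0.5% DMSO controls.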

Read-out in assay [6]: CYP3A5 (gene 1577)
As to the kind of experiment: LTEA_HepaRG_CYP3A5: Life Technologies and Expression Analysis (LTEA) Assay for CYP3A5 using HepaRG (AID 2283493). In outline: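 Human HepaRG hepatic cells receive 48 h chemical treatment at eight concentrations (half-log steps from 100 uM) in 0.5% DMSO. Expression of CYP3A5 is quantified by Fluidigm qRT-PCR and normalized to three reference genes.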

Read-out in assay [7]: Fatty Acid-Binding Protein 1 (FABP1), FABP1 (gene 2168)
As to the kind of experiment: LTEA_HepaRG_FABP1: Life Technologies and Expression Analysis (LTEA) Assay for Fatty Acid-Binding Protein 1 (FABP1) using HepaRG (AID 2283494). In outline:
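FABP1 expression by TaqMan qRT-PCR, normalised to three housekeeping genes, in HepaRG cells after 48 h chemical treatment. Eight-point half-log series topping at 100 uM in 0.5% DMSO, duplicates; gain or loss fitted relative to vehicle.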

Read-out in assay [8]: Cytochrome P450 4A22 (Homo sapiens) (UniProt Q5TCH4)
As to the kind of experiment: LTEA_HepaRG_CYP4A22: Life Technologies and Expression Analysis (LTEA) Assay for Cytochrome P450 4A22 (CYP4A22) using HepaRG (AID 2283495). In outline: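 Concentration-response (8 points, max 100 uM, 0.5% DMSO) in human HepaRG liver cells after 48 h exposure. CYP4A22 mRNA by TaqMan qRT-PCR with housekeeping-gene normalization.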

Read-out in assay [9]: Cytochrome P450 7A1 (Homo sapiens) (UniProt P22680)
The assay is described as follows: LTEA_HepaRG_CYP7A1: Life Technologies and Expression Analysis (LTEA) Assay for Cytochrome P450 7A1 (CYP7A1) using HepaRG (AID 2283496). In outline:
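HepaRG, 48 h exposure, 8-pt half-log series from 100 uM, 0.5% DMSO vehicle, duplicates. Readout: TaqMan qRT-PCR mRNA vs three housekeeping genes; bidirectional curve fit against DMSO baseline.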

Read-out in assay [10]: Glutathione S-Transferase (GSTA2), GSTA2 (gene 2939)
The assay is described as follows: LTEA_HepaRG_GSTA2: Life Technologies and Expression Analysis (LTEA) Assay for Glutathione S-Transferase (GSTA2) using HepaRG (AID 2283497). In outline:
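GSTA2 transcript levels came from Fluidigm TaqMan qRT-PCR normalized to three housekeeping genes, fitted in both directions against DMSO. HepaRG cultures received chemicals for 48 h in serum-free induction medium (0.5% DMSO), 8 half-log concentrations up to 100 uM, duplicate.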

Read-out in assay [11]: Glutamate-cysteine ligase catalytic (GCLC), GCLC (gene 2729)
As to the kind of experiment: LTEA_HepaRG_GCLC: Life Technologies and Expression Analysis (LTEA) Assay for Glutamate-cysteine ligase catalytic (GCLC) using HepaRG (AID 2283498). In outline: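 Expression by TaqMan qRT-PCR, normalized to three housekeeping genes (ACTB, GAPDH, POLR2A), with up- or down-regulation fitted against DMSO. HepaRG cells dosed in duplicate for 48 h with 8 half-log concentrations up to 100 uM, vehicle 0.5% DMSO.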

Read-out in assay [12]: growth arrest and DNA damage 45 (GADD45G), GADD45G (gene 10912)
The assay is described as follows: LTEA_HepaRG_GADD45G: Life Technologies and Expression Analysis (LTEA) Assay for growth arrest and DNA damage 45 (GADD45G) using HepaRG (AID 2283499). In outline:
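Concentration-response in HepaRG: 48 h dosing, 0.5% DMSO, highest level 100 uM. GADD45G expression by qRT-PCR, normalised to endogenous controls; bidirectional fit to DMSO.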

Read-out in assay [13]: Glutamate-cysteine ligase regulatory (GCLM), GCLM (gene 2730)
The assay is described as follows: LTEA_HepaRG_GCLM: Life Technologies and Expression Analysis (LTEA) Assay for Glutamate-cysteine ligase regulatory (GCLM) using HepaRG (AID 2283500). In outline:
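Endpoint is GCLM transcript level by qRT-PCR, normalized to three housekeeping genes, after 48 h chemical exposure of human HepaRG cells (0.5% DMSO vehicle, top 100 uM, half-log dilutions). Fitting was bidirectional relative to DMSO.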

Read-out in assay [14]: Heat shock 70 kDa protein 1 (HSPA1A), gene 3303
The assay is described as follows: LTEA_HepaRG_HSPA1A: Life Technologies and Expression Analysis (LTEA) Assay for Heat shock 70 kDa protein 1 (HSPA1A) using HepaRG (AID 2283502). In outline: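 Cells were plated and cultured for 48 h, then switched to serum-free induction medium. Chemicals were added at eight half-log concentrations up to 100 uM for 48 h. RNA was then isolated and HSPA1A measured by qRT-PCR with bidirectional curve fitting against DMSO.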

Read-out in assay [15]: Hypoxia-inducible factor 1-alpha (Homo sapiens) (UniProt Q16665)
The assay is described as follows: LTEA_HepaRG_HIF1A: Life Technologies and Expression Analysis (LTEA) Assay for Hypoxia-inducible factor 1 (HIF1A) Trancription factor using HepaRG (AID 2283503). In outline:
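HIF1A transcript level read by qRT-PCR (ACTB, GAPDH, POLR2A normalization) after 48 h chemical exposure of HepaRG cultures. Eight half-log concentrations, top 100 uM, 0.5% DMSO vehicle, duplicates; bidirectional curve fit against DMSO baseline.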

Read-out in assay [16]: 3-Hydroxy-3-Methylglutaryl-CoA Synthase 2 (HMGCS2), HMGCS2 (gene 3158)
The assay is described as follows: LTEA_HepaRG_HMGCS2: Life Technologies and Expression Analysis (LTEA) Assay for 3-Hydroxy-3-Methylglutaryl-CoA Synthase 2 (HMGCS2) using HepaRG (AID 2283504). In outline: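 This steatosis marker was read as HMGCS2 mRNA change in HepaRG cells treated 48 h with up to 100 uM chemical. Normalisation used housekeeping genes; activity in either direction was fitted relative to 0.5% DMSO vehicle.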

Read-out in assay [17]: HGF (gene 3082)
As to the kind of experiment: LTEA_HepaRG_HGF: Life Technologies and Expression Analysis (LTEA) Assay for Hepatocyte Growth Facto (HGF) using HepaRG (AID 2283505). In outline:
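Using HepaRG monolayers kept in 0.5% DMSO, chemicals were tested in duplicate over eight half-log concentrations from 100 uM for 48 h. Endpoint: HGF mRNA change relative to DMSO, normalized to ACTB/GAPDH/POLR2A.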

Read-out in assay [18]: Insulin Like Growth Factor 1 (IGF1), IGF1 (gene 3479)
The assay is described as follows: LTEA_HepaRG_IGF1: Life Technologies and Expression Analysis (LTEA) Assay for Insulin Like Growth Factor 1 (IGF1) using HepaRG (AID 2283506). In outline: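 Cells are thawed, plated and cultured 48 h, then exposed in duplicate to chemical (highest 100 uM, half-log steps, 0.5% DMSO) for another 48 h. Total RNA is analysed by Fluidigm qRT-PCR for IGF1 expression relative to vehicle.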

Read-out in assay [19]: Intercellular Adhesion Molecule 1 (ICAM1), ICAM1 (gene 3383)
As to the kind of experiment: LTEA_HepaRG_ICAM1: Life Technologies and Expression Analysis (LTEA) Assay for Intercellular Adhesion Molecule 1 (ICAM1) using HepaRG (AID 2283507). In outline: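 Using the human liver line HepaRG, compounds are tested in duplicate over 48 h at concentrations up to 100 uM. Expression is determined by TaqMan qRT-PCR, normalized to endogenous controls, and analysed relative to 0.5% DMSO vehicle.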

Read-out in assay [20]: Glutathione S-transferase M3 (GSTM3), GSTM3 (gene 2947)
The assay is described as follows: LTEA_HepaRG_GSTM3: Life Technologies and Expression Analysis (LTEA) Assay for Glutathione S-transferase M3 (GSTM3) using HepaRG (AID 2283501). In outline:
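Expression of GSTM3 is determined by qRT-PCR in human liver HepaRG cells treated 48 h with an 8-point half-log range from 100 uM in 0.5% DMSO.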

Cytochrome P450 3A7 (Homo sapiens), sequence (P24462 whole entry, looked up): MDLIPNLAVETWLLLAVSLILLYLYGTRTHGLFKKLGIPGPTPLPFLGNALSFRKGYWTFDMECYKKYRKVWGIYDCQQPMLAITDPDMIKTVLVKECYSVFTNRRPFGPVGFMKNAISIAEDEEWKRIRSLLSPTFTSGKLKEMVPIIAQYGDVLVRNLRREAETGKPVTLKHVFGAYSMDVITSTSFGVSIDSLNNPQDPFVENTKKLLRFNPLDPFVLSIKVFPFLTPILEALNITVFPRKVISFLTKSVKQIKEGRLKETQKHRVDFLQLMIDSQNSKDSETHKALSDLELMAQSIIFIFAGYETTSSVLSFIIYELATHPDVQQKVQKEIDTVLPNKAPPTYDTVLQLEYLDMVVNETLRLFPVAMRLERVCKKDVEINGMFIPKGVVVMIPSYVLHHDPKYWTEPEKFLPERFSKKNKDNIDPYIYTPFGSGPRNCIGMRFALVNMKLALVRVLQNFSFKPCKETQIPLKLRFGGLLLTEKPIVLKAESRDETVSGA
Hypoxia-inducible factor 1-alpha (Homo sapiens), sequence (Q16665 whole entry, looked up): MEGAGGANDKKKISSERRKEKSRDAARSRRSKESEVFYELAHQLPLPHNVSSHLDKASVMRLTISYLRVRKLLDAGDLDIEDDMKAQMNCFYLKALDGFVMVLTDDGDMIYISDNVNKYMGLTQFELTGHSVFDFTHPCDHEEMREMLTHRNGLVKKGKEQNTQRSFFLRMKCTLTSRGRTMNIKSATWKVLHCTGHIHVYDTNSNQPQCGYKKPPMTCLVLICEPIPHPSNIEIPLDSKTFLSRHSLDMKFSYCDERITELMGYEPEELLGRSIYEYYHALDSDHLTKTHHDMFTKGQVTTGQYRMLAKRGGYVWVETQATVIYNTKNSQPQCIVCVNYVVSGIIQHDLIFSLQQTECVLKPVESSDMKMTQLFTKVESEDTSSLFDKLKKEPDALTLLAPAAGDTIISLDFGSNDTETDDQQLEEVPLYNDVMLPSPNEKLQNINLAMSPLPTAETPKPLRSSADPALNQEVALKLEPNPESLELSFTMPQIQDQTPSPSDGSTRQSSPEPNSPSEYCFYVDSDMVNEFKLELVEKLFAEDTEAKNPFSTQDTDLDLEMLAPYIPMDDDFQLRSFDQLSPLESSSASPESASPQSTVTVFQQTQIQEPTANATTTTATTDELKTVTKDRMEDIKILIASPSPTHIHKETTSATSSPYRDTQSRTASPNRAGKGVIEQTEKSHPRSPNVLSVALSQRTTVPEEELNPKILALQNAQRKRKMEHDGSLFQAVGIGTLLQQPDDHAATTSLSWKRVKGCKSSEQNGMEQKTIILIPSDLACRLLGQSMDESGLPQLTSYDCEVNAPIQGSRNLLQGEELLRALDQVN

As a reminder, the AC50 is the concentration at which the activity in the assay is half-maximal. Turning to `ClC1=C(Cl)[C@]2(Cl)[C@@H]3[C@@H](Cl)[C@H]4O[C@H]4[C@@H]3C1(Cl)C2(Cl)Cl`, the result in [1], in assay [2], in assay [3], in assay [4], in assay [6] and in assay [11] was inactive. Also, the outcome in [12], in assay [13], in assay [14], in assay [15], in [17] and in assay [19] was inactive. Further, the half-maximal activity concentration (AC50) was 1.77 µM (active) in [5]; 50 µM (active) in assay [7]; 24.9 µM (active) in [8]; 13.3 µM (active) in assay [9]; 82.5 µM (active) in [10]; 18.4 µM (active) in assay [16]. Besides, the AC50 in assay [18] was 5.01 µM (active).

With `C=CC(N)=O`, the outcome in assay [1], in assay [2], in assay [3], in assay [4], in assay [5] and in assay [6] was inactive. Further, the call in [7], in [8], in [9], in assay [10], in [11] and in [12] was inactive. The molecule was called inactive in [13], in assay [20], in [14], in assay [15], in assay [16] and in assay [18]. The result in assay [19] was inactive.

Regarding `CC(C)(c1ccccc1)c1ccc(O)cc1`, the molecule was classed as inactive in [1], in assay [2], in assay [3], in assay [4], in assay [5] and in assay [6]. For the same molecule, the outcome in [7], in [8], in assay [11], in assay [12], in assay [13] and in assay [14] was inactive. In addition, the outcome in [15], in [16], in assay [18] and in assay [19] was inactive. Further, the figures for the AC50 in assay [9] and in assay [10] were 88.7 µM (active) and 87.3 µM (active), respectively.

Regarding `CN(C)CCO`, the result in [1], in assay [2], in assay [3], in assay [4], in [5] and in assay [6] was inactive. In addition, the result in assay [7], in assay [8], in [9], in [10], in assay [11] and in assay [12] was inactive. Moreover, the outcome in assay [13], in [14], in assay [15], in assay [16], in assay [17] and in assay [18] was inactive. Further, the call in [19] was inactive.
